In all, about 69,000 compounds went through this assay and about 8,600 (12%) showed an effect of 50% or more. The sample holds strong results, similar compounds and a random draw of the others, so the mix is not that of the screen.

The assay concerns Plasmodium berghei. Description: Screen against P. berghei liver stage (PbLuc), transformed with Luciferase, at 10uM. It is filed as functional, HepG2. The note with it: tested at 10 uM.
On to `Cc1cc(C)n(-c2cncc(NCCNC(=O)C(C)C)n2)n1`, for which the INHIBITION was determined as -23.5%.
Turning to `c1cnnc(NCC2CN(CC3CCOCC3)CCO2)c1` (stereo not drawn), the INHIBITION is recorded as -35.7%.
As to `CSCc1cccc(S(=O)(=O)Nc2cc(C)on2)c1`, the INHIBITION amounted to 8.7%.
Consider `Cc1cc(C(=O)N2CCNC(c3ccccc3)C2)c2ccc(F)cc2n1` (stereo not drawn), for which the INHIBITION came to 36.9%.
With `CC(=O)c1cccc(NC(=O)COc2c(C)n(C)ccc2=O)c1` the figure was -19%; with `Cc1ncc(CN(C)C(=O)Nc2cccc(CN3CCOC3=O)c2)s1`, 52.8%; with `Fc1cccc2[nH]c(CN3CCc4cncnc4C3)nc12`, 52.8%.
In the case of `CC(O)Cc1cn(CC2CCN(c3nccc4occc34)CC2)nn1` (stereo not drawn), the INHIBITION is on record as 11.8%.
With `COc1cccc(N2C(=O)CC3(CCCNC3)C2=O)c1` (stereo not drawn) the figure was -33.1%; with `O=C(CCc1cc2n(n1)CCCN(C(=O)c1ccncc1)C2)NC1CC1`, 43.2%; with `O=C(Cc1cccc(F)c1)N1CCn2cc(Cn3cccn3)nc2C1`, 26.4%.
With `COc1ccc(-c2nccn2CCN2CCCCC2)c(OC)c1OC` the figure was 55%; with `COc1cc(CNCCc2cc(F)cc3c2OCOC3)cc(OC)c1`, 26.6%; with `CC(C(=O)N1CCCCCC1)N1CCN(c2nccs2)CC1` (stereo not drawn), 31.1%.
For `COC[C@@]12CCO[C@@H]1CCN(C(=O)COc1ccccc1OC)C2` the value was -19.9%; for `Cc1ccoc1C(=O)N1CCO[C@H]2[C@H](OCCN(C)C)CC[C@@H]21`, 22.4%.
Regarding `CCCN1CCN(Cc2cc3cc(OCC)ccc3[nH]c2=O)CC1`, the INHIBITION came to 6.67%.
With `COc1c(C)cnc(CN2CCC(N(C)C(=O)C3CC3)CC2)c1C` the figure was -2.19%; with `O=C(NC1CCN(CC2CCCC2)C1)N1CCC(OCC2CC2)CC1` (stereo not drawn), 39.7%.
For `O=C(NCC(O)(c1ccco1)C1CC1)c1ccccc1F` (stereo not drawn) the value was 9.79%; for `Cc1cc(CN2CC[C@H]3C[C@@H](c4nc(C5CC5)cs4)O[C@@H]3C2)no1`, 68.4%.
With `Cc1cccc(N2CC3(CCN(S(=O)(=O)c4cccs4)C3)CC2=O)c1` (stereo not drawn) the figure was -4.82%.
As to `Cc1ccc(CN2CCC3(CC(=O)N(c4cccc(F)c4)C3)C2)o1` (stereo not drawn), the INHIBITION is on record as 12%.
With `Cn1ccnc1CN1CCCCC1Cn1cccn1` (stereo not drawn) the figure was 59.7%; with `O=C(NCc1ccnc(-n2cccn2)c1)C1CC(=O)N(CC2CC2)C1` (stereo not drawn), -25.9%; with `FC1(F)CCN(Cc2ccncc2)CC12CCN(c1cnccn1)C2` (stereo not drawn), -13.2%.
With `Cc1ccc(-c2ccnc(NCC3(N(C)C)CCOCC3)n2)c(C)n1` the figure was 19.2%.
With `Cc1cc(-c2cnc(N3CCOCC3)nc2-c2cccnc2C)on1` the figure was -2.11%; with `CC(C)(C)c1nc(CN2CCCC2Cn2cccn2)no1` (stereo not drawn), 60.5%.
With `CCc1nc(CN(C)CC(=O)N(C)C2CC2)cs1`, the INHIBITION is given as 42.6%.
For `Cc1nc(N(C)C)nc(C)c1NS(=O)(=O)c1ccc(F)cc1F` the value was -7.81%; for `CS(=O)(=O)c1ccc(NCc2ccccc2)cn1`, 27.3%.
For `Cc1ccc(C(=O)N2CCc3c(CN4CCCC4)nn(C)c3C2)cc1C` the value was 44.3%; for `Cc1cc2cc(C(=O)N3C[C@H](O)[C@]4(CCCO4)C3)ccc2o1`, 15.9%.
Regarding `Cc1cccnc1CN1CC[C@H](Oc2cccc(F)c2)[C@@](C)(O)C1`, the INHIBITION is recorded as 75.3%.
As for `COCCN1C=NC2(CCC(C(=O)Nc3ccc(C)cc3)CC2)C1=O` (stereo not drawn), the INHIBITION was determined as 63.5%.
For `Cc1nc(C2CCCN(C(=O)c3cc(C)sc3C)C2)no1` (stereo not drawn), the INHIBITION was found to be 81.2%.
For `OCC(O)CSCc1ccc(Cl)cc1Cl` (stereo not drawn) the value was 53.9%; for `COCC(=O)N1CCCC1c1nc(O)cc(C(C)C)n1` (stereo not drawn), 0.301%; for `CCCN(C(=O)c1ccccn1)c1nc2c(s1)CCc1c-2cnn1C`, 63.1%.
For `COc1ccc(CN2C[C@H]3CCC[C@@H](CN(C)C)[C@H]3C2)cn1` the value was 34.6%.
For `O=C1NCC2=Nc3ccccc3NC(c3ccc(O)cc3)C12` (stereo not drawn), the INHIBITION is given as -72.4%.
Turning to `CCNC(=O)N1CC2=CC(C)(C)COc3ccc(OC)c(c32)C1`, the INHIBITION worked out at 22.2%.
Consider `CCC(=O)NCC1(O)CCC(C(C)(C)C)CC1` (stereo not drawn), for which the INHIBITION is -5.92%.
For `O=C(Nc1ccc(-n2cccn2)cc1)N1CCC(O)C1` (stereo not drawn), the INHIBITION is 42.3%.
For `CCC(C)C(=O)NCCCn1nc(C)cc1C` (stereo not drawn) the value was -2.48%; for `Cc1cc2cc(NC(=O)Cn3ncc(N4CCCC4)cc3=O)ccc2o1`, 30.3%.
For `CC(C)N(C)[C@@H]1CCN(Cc2nccs2)[C@H]1Cc1ccncc1` the value was 24.6%; for `Cc1ccc(-c2nc(CSCCC(=O)NC(N)=O)co2)cc1`, 89.6%.
In the case of `O=C(C1CCOCC1)N1CCOC(CC2CCCCC2)C1` (stereo not drawn), the INHIBITION is 54.8%.
`O=C(NCc1ccccc1)N1CCC(Oc2ncccc2Br)CC1`: the INHIBITION came to 74.4%.
For the molecule `CC(C)c1ccc(C(CN)N2CCc3sccc3C2)cc1` (stereo not drawn), the INHIBITION is given as 82.2%.
As for `C[C@@H]1CN(Cc2cc3ccccc3n2C)CC[C@]1(C)O`, the INHIBITION stood at -13.6%.
For `CCc1ccc(C2CCCN2C(=O)CNC(=O)CCC(C)C)o1` (stereo not drawn) the value was 64.8%.
With `O=C1CCOC[C@]2(CN(Cc3ccccc3)C[C@H]2c2cccnc2)N1` the figure was 20.6%.
With `O=C(CCc1ccc(Cl)cc1)NC1CCN(c2cccc(F)c2)CC1` the figure was 47.3%.
Take `Cc1noc(CNC(=O)c2ccccc2-n2cc(CN)cn2)n1`: the INHIBITION was determined as 20.8%.
For `O=C(NCC1CCS(=O)(=O)C1)N(Cc1ccco1)C1CC1` (stereo not drawn) the value was 38.2%; for `COCC(=O)Nc1ccc(-c2noc([C@@H]3CCCN3C(C)C)n2)cn1`, 35.8%; for `COc1ccc(-n2ccc(C(=O)NCCn3ccnc3)n2)cc1`, 5.9%.
For `Cn1nc(Cn2cccc2)c2c1CN(Cc1ccsc1)C2` the value was -5.08%.
Regarding `O=C(OCC1CCCN1)c1cccc(NC(=O)c2ccco2)c1` (stereo not drawn), the INHIBITION amounted to -142%.
For `c1coc(CN2CCC3(CC2)COC(COCC2CCOCC2)C3)c1` (stereo not drawn) the value was 6.27%; for `O=C(Nc1cccc(CNCc2cccnc2)c1)C1CCCC1`, 39.65%.
For `CCCc1ccc(CN2CCC3(CCC(=O)N(C)CC3)CC2)o1` the value was 21.2%.
For `Cc1cccc(OCCNC(=O)CN2CCc3cncnc3C2)c1` the value was 22.3%; for `Cc1ccccc1N1CCCN(C(=O)CN2C(=O)OC[C@@H]2C(C)C)CC1`, 23%.
Regarding `CCO[C@@H]1CN(S(=O)(=O)c2cn(C)cn2)[C@@H]2CCCO[C@@H]21`, the INHIBITION was 2.79%.
